{"source": "the supplement of paper PMC7530171", "note": "Structures can show the parent of a compound that is named as a salt. ± gives the standard deviation.", "data": [{"system": "THP-1 macrophages infected with Mycobacterium tuberculosis H37Rv", "experiment": "intracellular M.tb growth inhibition relative to DMSO (0) and 4 uM bedaquiline (100); higher = stronger inhibition of intracellular bacterial growth", "settings": "10 µM; 4 days", "description": "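OICR kinase inhibitor library screened in duplicate at 10 uM against THP-1 macrophages (PMA-differentiated) infected with M. tuberculosis H37Rv-pTEC27 (tdTomato RFP), 4 days at 37 C. Rows with complete host cell loss (placeholder inhibition 0, cell loss 100) were removed.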", "units": {"intracellular M.tb growth inhibition": "%"}, "values": [{"smiles": "CC(C)[C@H](CO)Nc1nc(Nc2ccc(C(=O)O)c(Cl)c2)c2ncn(C(C)C)c2n1", "note": "[Purvalanol B]", "intracellular M.tb growth inhibition": "2.54 ± 10"}, {"smiles": "Cc1ccc(F)c(NC(=O)Nc2ccc(-c3cccc4[nH]nc(N)c34)cc2)c1", "intracellular M.tb growth inhibition": "-14.6 ± 21"}, {"smiles": "NC(=O)c1ccc2[nH]ccc2c1", "intracellular M.tb growth inhibition": "10.6 ± 2.2"}, {"smiles": "COc1cc2nccc(Oc3ccc(NC(=O)Nc4ccc(F)cc4F)c(F)c3)c2cc1OC", "intracellular M.tb growth inhibition": "25.2 ± 4.6"}, {"smiles": "C[C@@H]1CCN(C(=O)CC#N)C[C@@H]1N(C)c1ncnc2[nH]ccc12", "intracellular M.tb growth inhibition": "-17.5 ± 21"}, {"smiles": "O=c1c(O)c(-c2ccc(O)c(O)c2)oc2cc(O)cc(O)c12", "note": "[Quercetin]", "intracellular M.tb growth inhibition": "-5.54 ± 46"}, {"smiles": "O=C(CO)N1CCC(c2n[nH]c(-c3ccc(Cl)cc3)c2-c2ccncn2)CC1", "intracellular M.tb growth inhibition": "-135 ± 140"}, {"smiles": "Cn1cnc2c(F)c(Nc3ccc(Br)cc3Cl)c(C(=O)NOCCO)cc21", "intracellular M.tb growth inhibition": "6.79 ± 5.7"}, {"smiles": "O=C(O)c1ccc(-c2c[nH]c3ncc(-c4ccccc4)cc23)cc1C1CCCC1", "intracellular M.tb growth inhibition": "-23.5 ± 47"}, {"smiles": "CC(C)n1nc(-c2cc3cc(O)ccc3[nH]2)c2c(N)ncnc21", "intracellular M.tb growth inhibition": "14.1 ± 20"}, {"smiles": "Nc1[nH]nc2nc3ccccc3nc12", "intracellular M.tb growth inhibition": "0.53 ± 68"}, {"smiles": "COc1cc2c(cc1OC)-c1[nH]nc(Nc3cccc(F)c3)c1C2", "intracellular M.tb growth inhibition": "62.2 ± 12"}, {"smiles": "COc1cc(Nc2c(C#N)cnc3cc(OCCCN4CCN(C)CC4)c(OC)cc23)c(Cl)cc1Cl", "note": "[Bosutinib]", "intracellular M.tb growth inhibition": "109 ± 1.8"}, {"smiles": "CCN(CCO)CCCOc1ccc2c(Nc3cc(CC(=O)Nc4cccc(F)c4)[nH]n3)ncnc2c1", "intracellular M.tb growth inhibition": "-51.3 ± 83"}, {"smiles": "Nc1nccc(-c2ccc3noc(-c4ccc(Cl)cc4)c3c2)n1", "note": "[PIM 1 Inhibitor 2]", "intracellular M.tb growth inhibition": "20.6 ± 8.4"}, {"smiles": "CC[C@H](Nc1ncnc2[nH]cnc12)c1nc2cccc(F)c2c(=O)n1-c1ccccc1", "intracellular M.tb growth inhibition": "-236 ± 290"}, {"smiles": "O=c1cc(-c2cccc3c2Sc2ccccc2S3)oc(N2CCOCC2)c1", "intracellular M.tb growth inhibition": "3.07 ± 24"}, {"smiles": "CC1=C(C(=O)Nc2cc3cn[nH]c3cc2F)C(c2ccc(C(F)(F)F)cc2)CC(=O)N1", "note": "(stereo not given)", "intracellular M.tb growth inhibition": "-101 ± 100"}, {"smiles": "Cc1nc(N)sc1-c1ccnc(Nc2ccc(N3CCOCC3)cc2)n1", "intracellular M.tb growth inhibition": "13.1 ± 18"}, {"smiles": "Cc1cc(Nc2cc(N3CCN(C)CC3)nc(/C=C/c3ccccc3)n2)n[nH]1", "intracellular M.tb growth inhibition": "-329 ± 400"}, {"smiles": "C[C@@]1(C(=O)Nc2ccc(F)nc2)CCCN1c1nc(Nc2cc(C3CC3)n[nH]2)c2cccn2n1", "intracellular M.tb growth inhibition": "-265 ± 70"}, {"smiles": "Nc1cc(C(F)(F)F)c(-c2cc(N3CCOCC3)nc(N3CCOCC3)n2)cn1", "intracellular M.tb growth inhibition": "-76.8 ± 110"}, {"smiles": "COC(=O)c1ccc2c(c1)NC(=O)/C2=C(\\Nc1ccc(N(C)C(=O)CN2CCN(C)CC2)cc1)c1ccccc1", "intracellular M.tb growth inhibition": "-144 ± 210"}, {"smiles": "C/C(=N\\N=C(N)N)c1ccc(NC(=O)c2cc3cccc([N+](=O)[O-])c3[nH]2)cc1", "intracellular M.tb growth inhibition": "-73 ± 67"}, {"smiles": "Cn1cncc1[C@@](N)(c1ccc(Cl)cc1)c1ccc2c(c1)c(-c1cccc(Cl)c1)cc(=O)n2C", "note": "[Tipifarnib]", "intracellular M.tb growth inhibition": "3.85 ± 56"}, {"smiles": "NC(=O)c1ccc2nc(-c3ccc(Oc4ccc(Cl)cc4)cc3)[nH]c2c1", "note": "[Chk2 Inhibitor II]", "intracellular M.tb growth inhibition": "38.6 ± 14"}, {"smiles": "CN(C)CCOc1cc(-c2cn[nH]c2)ccc1NC(=O)C1COc2ccccc2O1", "note": "(stereo not given)", "intracellular M.tb growth inhibition": "-97.9 ± 79"}, {"smiles": "Cc1cc(C(C)Nc2ccccc2)c2nc(N3CCOCC3)cc(=O)n2c1", "note": "(stereo not given)", "intracellular M.tb growth inhibition": "-38.7 ± 24"}, {"smiles": "CN(C)C/C=C/C(=O)Nc1cc2c(Nc3ccc(F)c(Cl)c3)ncnc2cc1O[C@H]1CCOC1", "intracellular M.tb growth inhibition": "18.3 ± 3"}, {"smiles": "CNC(=O)c1ccccc1Sc1ccc2c(/C=C/c3ccccn3)n[nH]c2c1", "note": "[Axitinib]", "intracellular M.tb growth inhibition": "33.9 ± 1.6"}, {"smiles": "COc1cc(F)c(F)c(Nc2ccc(I)cc2F)c1NS(=O)(=O)C1(C[C@H](O)CO)CC1", "intracellular M.tb growth inhibition": "44.7 ± 27"}, {"smiles": "c1cc(OCCN2CCCCC2)cc(-c2n[nH]c3ccc(-c4nnc[nH]4)cc23)c1", "intracellular M.tb growth inhibition": "-65.3 ± 120"}, {"smiles": "Clc1ccc(Nc2nnc(Cc3ccncc3)c3ccccc23)cc1", "note": "[Vatalanib dihydrochloride]", "intracellular M.tb growth inhibition": "-2.9 ± 24"}, {"smiles": "Cc1cn(-c2cc(NC(=O)c3ccc(C)c(Nc4nccc(-c5cccnc5)n4)c3)cc(C(F)(F)F)c2)cn1", "note": "[Nilotinib]", "intracellular M.tb growth inhibition": "-5.88 ± 8.3"}, {"smiles": "CCCCCCCC(=O)OCCOC(=O)CCCCCCC", "note": "[Dioctanoylglycol]", "intracellular M.tb growth inhibition": "0.763 ± 3"}, {"smiles": "CC(C)(C)n1nc(-c2cccc3ccccc23)c2c(N)ncnc21", "note": "[1-Naphthyl PP1]", "intracellular M.tb growth inhibition": "21.2 ± 3.2"}, {"smiles": "O=C(O)c1cc(N(Cc2ccccc2O)Cc2cc(O)ccc2O)ccc1O", "note": "[Lavendustin A]", "intracellular M.tb growth inhibition": "10.4 ± 41"}, {"smiles": "Nc1cccc(-c2cc3c(Oc4cccc(O)c4)ncnc3[nH]2)c1", "intracellular M.tb growth inhibition": "-14.2 ± 26"}, {"smiles": "Nc1ccc(-c2cccc3c(=O)cc(N4CCOCC4)oc23)cc1", "intracellular M.tb growth inhibition": "-49 ± 35"}, {"smiles": "CCOc1cc2ncc(C#N)c(Nc3ccc(OCc4ccccn4)c(Cl)c3)c2cc1NC(=O)/C=C/CN(C)C", "note": "[Neratinib]", "intracellular M.tb growth inhibition": "-146 ± 210"}]}]}
